FBW7 activator = FBW7 E3 ligase activators, primary screen, biochemical, AlphaScreen, human; AID 1259310, 2017; 650,000 tested, 0.13% active; AlphaScreen FBW7–phospho-cyclin E peptide binding, activator screen; F-box/WD repeat-containing protein 7 (Homo sapiens), Q969H0; normalized activity (activation), % at 26.1 µM; in the data active = normalized activity above about 1.9%;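 also: purified mutant Fbw7 with reduced substrate affinity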
MITF inh = MITF inhibitors, primary screen, biochemical, AlphaScreen, human. 650,000 tested, 0.91% active. Microphthalmia-associated transcription factor (Homo sapiens), O75030. AlphaScreen MITF homodimerization, bead proximity signal. AID 1259374, 2018. inhibition, % at 2.6 µM; in the data active = inhibition above about 50%;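 also: 0% = vehicle wells with protein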
Target sequence (O75030 whole entry, looked up): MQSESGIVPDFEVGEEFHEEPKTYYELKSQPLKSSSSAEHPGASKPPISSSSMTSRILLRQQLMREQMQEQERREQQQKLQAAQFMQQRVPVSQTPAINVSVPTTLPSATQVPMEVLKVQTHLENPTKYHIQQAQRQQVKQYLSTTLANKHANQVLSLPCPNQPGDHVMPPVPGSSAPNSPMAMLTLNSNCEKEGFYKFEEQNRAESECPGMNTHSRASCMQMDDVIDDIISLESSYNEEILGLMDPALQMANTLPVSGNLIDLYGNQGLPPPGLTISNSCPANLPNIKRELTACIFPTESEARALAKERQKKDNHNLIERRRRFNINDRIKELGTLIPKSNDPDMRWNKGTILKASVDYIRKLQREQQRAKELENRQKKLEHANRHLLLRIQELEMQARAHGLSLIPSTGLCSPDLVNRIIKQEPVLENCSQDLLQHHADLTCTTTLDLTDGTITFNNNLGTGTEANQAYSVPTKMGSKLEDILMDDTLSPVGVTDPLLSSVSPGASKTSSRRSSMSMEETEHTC
TEAD-YAP inh = TEAD-YAP interaction inhibition, primary screen, TEAD-YAP interaction inhibitor project, luminescence, HEK-TIYL cells | TEAD-Gal4/YAP UAS-luciferase luminescence | inhibition, % at 9.12 µM | 640,000 tested, 1.4% active | AID 1259422, 2018; in the data active = inhibition above about 32%;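 also: 0% = median of test compound wells and 100% = reference inhibitor wells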
GPR151 ag = activators of human GPR151, primary screen, cell-based, PathHunter beta-arrestin, luminescence | G-protein coupled receptor 151 (Homo sapiens), Q8TDV0 | PathHunter beta-arrestin GPR151 cells | activation, % at 11.2 µM | 650,000 tested, 1% active | AID 1508602, 2020; in the data active = activation above about 4.9%;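 also: 0% = median of compound wells and 100% = cells with positive control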
GPR151 confirm = GPR151 activators, triplicate retest, confirmation, cell-based, PathHunter beta-arrestin, luminescence; shares compounds with GPR151 ag; GPR151 PathHunter beta-arrestin cells, 90 min; % of EA-reagent control over plate median; activation, % at 11.2 µM; 6,700 tested, under 10 active; AID 1508609, 2020;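 active = mean percent activation across replicates above the confirmation screen cutoff of 4.91%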
GPR119 counter = GPR119 activators in beta-arrestin cells, counter-screen for GPR151 activator project, cell-based, PathHunter beta-arrestin, luminescence, triplicate; 90 min; 0 = compound-well median, 100 = enzyme-acceptor control; activation, % at 11.2 µM; shares compounds with GPR151 ag; 6,700 tested, 0.3% active;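 active = mean percent activation in the counterscreen above 29.09%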;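 also: counterscreen on off-target GPR119 to flag nonselective hits from the GPR151 activator screen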
Active calls of the source: *; · = no result given; ! = not active in a repeat. The list is not random: actives were taken first. Their share in the collection is about 3.5%.

SMILES | FBW7 activator | MITF inh | TEAD-YAP inh | GPR151 ag | GPR151 confirm | GPR119 counter
O=C(Cc1cccc(F)c1)N1CCc2c(nc(N3CCOCC3)[nH]c2=O)C1 | 0.0 | 0.0 | -1.6 | 0.6 | · | ·
c1ccc(CN2CCC(Nc3ncc(-c4cccs4)cn3)CC2)cc1 | -0.2 | -3.3 | -10.4 | 6.8* | -0.1 | 3.8
COC(=O)C1=C(C)NC(=O)NC1c1cc(OC)c(O)c([N+](=O)[O-])c1 (stereo not given) | 0.0 | 5.1 | -16.7 | 1.1 | · | ·
COc1ccc(C(C)=O)cc1CN(C)C | -0.4 | 5.2 | -7.9 | 6.6* | 1.9 | 2.8
CC(=O)C1=C(C)OC(N)=C(C#N)C1c1cccc(I)c1 (stereo not given) | 0.7 | 7.8 | 10.7 | -2.2 | · | ·
O=c1c2c([nH]c3ccccc13)CCCCCCCCCC2 | 0.4 | 6.1 | 12.2 | -0.3 | · | ·
COc1ccc(SCCC(=O)Nc2ccc3sc(C)nc3c2)cc1 | -0.7 | 7.8 | -9.1 | 6.2* | 0.7 | 8.1
O=C1N[C@@H](Cc2ccc(O)cc2)C(=O)N2CCN(C(=O)c3cc(F)ccc3F)C[C@H]12 | 0.1 | -1.9 | -18.2 | 5.7* | 1.1 | 9.0
CSc1nnc(C)c(=O)n1COC(=O)c1cc2ccccc2o1 | 0.3 | 9.5 | 8.8 | 7.5* | -1.5 | 1.1
N#Cc1ccc(C(=O)NCc2nc(-c3ccncc3)n[nH]2)cc1 | 0.3 | 14.6 | 7.8 | 5.3* | -0.2 | -0.7
N#C/C(=C\c1ccc(F)cc1)C(=O)N1CCOCC1 | 0.1 | -7.8 | -34.1 | 6.3* | 0.9 | 5.9
C[C@@H](O)[C@@H]1NC(=O)[C@@H]2C[C@H](NC(=O)c3cccc(Cl)c3)CN2C1=O | 0.2 | 14.2 | 4.6 | 1.6 | · | ·
CCc1c(C(=O)Nc2ccc(C)c(F)c2)[nH]c(C)c1C(C)=O | 0.0 | 2.3 | -11.5 | 11.7* | -0.6 | -8.2
Nc1nonc1-c1nc2ccccc2o1 | 0.2 | 12.5 | -1.2 | -0.8 | · | ·
COc1ccc(Nc2nc(C)cc(NCC3CCCO3)n2)cc1 (stereo not given) | -0.1 | 3.9 | -0.5 | 1.5 | · | ·
COc1ccc(C(=O)Cc2cc3cc4ccccc4cc3oc2=O)c(OC)c1 | 0.1 | 11.5 | -10.5 | 1.2 | · | ·
COc1cccc(C2CC(=O)C3=C(C2)Nc2ccccc2N(C(=O)c2ccccc2)C3c2ccc(F)cc2)c1 (stereo not given) | 0.2 | 12.7 | -1.4 | 1.8 | · | ·
COc1ccc(C(=O)N/N=C/c2cc(OC)ccc2O)cc1 | 0.0 | 26.1 | -2.0 | 0.7 | · | ·
Cc1cc(C(=O)Nc2ccc(-c3ccn[nH]3)cc2)c(C)o1 | -0.2 | 10.9 | -53.4 | -5.7 | · | ·
COc1ccccc1N=C1SC(CC(=O)Nc2cccc([N+](=O)[O-])c2)C(=O)N1C (stereo not given) | 0.1 | -3.5 | -5.7 | 13.6* | -0.5 | -7.3
CC(C)NC(=O)c1cc(=O)[nH]c2ccc(S(=O)(=O)N3CCCC3)cc12 | 0.7 | 13.2 | 9.1 | 6.3* | -0.2 | -0.6
CC(=O)N1CCCN(c2nc3cc(C)cc(C)c3cc2C#N)CC1 | -0.1 | 12.6 | 11.1 | 7.2* | -0.6 | -0.4
CCOC(=O)c1c(NC(=O)c2ccc([N+](=O)[O-])cc2)sc(C(N)=O)c1C | 0.1 | 10.2 | 0.7 | -0.3 | · | ·
COc1ccccc1C(=O)Nc1ccc2oc(-c3ccc(C(C)(C)C)cc3)nc2c1 | 0.0 | 9.5 | 5.3 | 6.2* | 0.9 | -2.2
O=C(c1ccc2c(=O)n(Cc3ccc(Cl)cc3)c(=S)[nH]c2c1)N1CCN(Cc2ccc3c(c2)OCO3)CC1 | -0.2 | -8.3 | 6.7 | -0.9 | · | ·
COc1cc(NC(=S)N2CCN(c3ccccn3)CC2)cc(OC)c1 | -0.4 | -1.6 | -5.6 | 11.0* | -0.3 | 2.5
Cc1nc(SCC(=O)O)cc(-c2ccccc2)n1 | 0.2 | -14.4 | -4.6 | 5.0* | -0.5 | -2.2

Screens: PubChem BioAssay, The Scripps Research Institute Molecular Screening Center
